High-throughput results as filed in PubChem.
KinaseGlo FLuc – counter-screen: inhibitors of Kinase-Glo firefly luciferase. Kinase-Glo luciferase, ATP luminescence, 8 min. Potency, µM (top dose mostly 38.3 µM), most hits filed as inhibitors. actives 0.28% (n = 200,000). AID 1379. Q27757; further: nearly all actives have a fitted effect of over 60% in size
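Substrate mix (final 50 mM imidazole pH 7.2, 50 mM KCl, 7 mM MgCl2, 10 uM ATP, 0.01% Tween 20, 0.05% BSA) plus pin-tool compound, then Kinase-Glo detection mix; 8 min ambient, luminescence read.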
VP16 counter – Gal4-VP16 reporter inhibition counter-screen; Drosophila S2 Gal4-VP16 UAS-luciferase, luminescence, 20 h; Potency, µM (titrated, usually from 53.6 µM), usual class: inhibitors; actives 3.5% (n = 310,000);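 further: Gal4-VP16 expression switched on by copper sulfate through the metallothionein promoter; nearly all actives have a fitted effect of over 50% in size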
RORgamma inh – ROR gamma (mouse) transcription inhibition; Drosophila S2 Gal4-RORgamma UAS-luciferase reporter, 20 h; Potency, µM (highest dose often 53.6 µM), usual class: inhibitors; actives 5.4% (n = 310,000); further: nearly all actives have a fitted effect of over 60% in size
Target sequence (P51450 whole entry, looked up, the tested form may be a part): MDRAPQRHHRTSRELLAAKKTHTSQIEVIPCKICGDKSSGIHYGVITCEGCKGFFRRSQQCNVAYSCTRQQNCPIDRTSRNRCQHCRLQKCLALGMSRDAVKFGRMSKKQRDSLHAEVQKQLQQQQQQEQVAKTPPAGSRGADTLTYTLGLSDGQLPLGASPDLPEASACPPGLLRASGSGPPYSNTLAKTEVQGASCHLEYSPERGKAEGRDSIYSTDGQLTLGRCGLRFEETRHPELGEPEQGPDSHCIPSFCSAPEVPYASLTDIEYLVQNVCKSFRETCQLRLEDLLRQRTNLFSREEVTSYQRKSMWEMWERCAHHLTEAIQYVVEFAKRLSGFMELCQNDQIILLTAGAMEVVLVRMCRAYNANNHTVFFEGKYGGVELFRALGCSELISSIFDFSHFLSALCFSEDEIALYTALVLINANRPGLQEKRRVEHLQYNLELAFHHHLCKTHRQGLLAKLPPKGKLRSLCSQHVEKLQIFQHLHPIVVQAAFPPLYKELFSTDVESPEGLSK
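Drosophila Schneider cells stably carrying a metallothionein-driven Gal4 DBD–ROR gamma fusion and a UAS-Photinus luciferase reporter were exposed to compound for 1 hr, then induced with copper sulfate (700 uM final) for 20 hr at ambient temperature before luminescence reading.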
A number is an active result; 0 = inactive; ? = inconclusive; - = no result shown; [ ] = remark or other dose. Only some compounds are listed: those with a hit (about 6.4% of all), similar ones and a draw of the others. The call rests on the fitted dose curve; in most records, active means well fitted curve in the direction sought with a large enough effect; inconclusive means small, poorly fitted or top-dose-only effect, or another doubt; inactive means no such curve, though single readings can be large; an effect the other way counts as inactive or inconclusive.

SMILES	KinaseGlo FLuc	VP16 counter	RORgamma inh
COc1cccc(CNc2cccc3cccnc23)c1O	0	-	0[0.365 µM]
CC(=O)N1c2ccc(S(=O)(=O)N(C)C3CCCCC3)cc2CC1C (stereo not given)	-	0	0
Cc1ccc(O)c(NC(=O)c2cc(C)no2)c1	-	0	0
COC(=O)CC(NC(=O)c1ccc(C)cc1)c1ccccc1 (stereo not given)	0	0	8.91µM
Cc1ccc(NC(=O)CN(C)C(=O)c2cccnc2Nc2cccc(C(F)(F)F)c2)cc1	-	13µM	?
COc1ccccc1Nc1nc(N)nc(CN2CCN(c3ccccc3F)CC2)n1	0	7.9µM	1.8µM
CCn1c(CC(=O)Nc2ccc(F)cc2)nnc1SCC(=O)NC1CCCC1	-	0	0
Cc1ccc2cccc(OCc3ccccc3)c2n1	-	0	14µM
Cc1ccc(-c2ccnc3nc(-n4cccc4)nn23)o1	0	0	0
CCOC(=O)c1c(NC(=S)NCCc2ccccc2)sc2c1CC(C(C)C)OC2 (stereo not given)	0	1.3µM	2.5µM
Cn1c(=O)cc(Nc2ccccc2)c2c(=O)n(-c3ccccc3)c(=O)n(-c3ccccc3)c21	-	0	0
CCC/C=C/C1C(=O)C2OC2C2(OCC(CC)(CC)CO2)C1CO (stereo not given)	-	0[10 µM]	?
CC(C)Cn1cc(Cl)c(=O)n(CC(C)C)c1=O	0	0	0
O=C(/C=C/c1c(F)cccc1Cl)c1ccc(O)cc1	-	0	?
COC(=O)C1=C(C)N(Cc2ccccc2)C(=NCC(C)C)N[C@H]1c1ccc(Br)cc1	-	7.08µM	1.78µM
COc1ccc(C(=O)N2CCC3(CCN(C)CC3)CC2)cc1	0	0	0
CCCC1O[C@@H]2CC3C4CCC5=CC(=O)C=C[C@]5(C)C4C(OC(C)=O)C[C@]3(C)[C@]2(C(=O)COC(C)=O)O1 (stereo not given in full)	0	0	?
CCc1ccc(NC(=O)CC2C(=O)N(c3ccc(C)cc3)C(=O)N2C2CC2)cc1 (stereo not given)	0	0	0
O=S(=O)(c1cccc(F)c1)N1CCc2sccc2C1c1ccc(OC(F)(F)F)cc1 (stereo not given)	-	0	0
COc1ccccc1N=NC1=C(O)CC(C)(C)CC1=O	0	0	0
O=C1NC2(CCCCC2)C(=O)N1c1cccc(Cl)c1	-	0	0
COc1ccc(-c2nc3ccccc3c(=O)n2CCOc2c(C)cccc2C)cc1	0	0	0
O=C(N/N=C/c1cc2c(cc1Br)OCO2)c1ccccn1	-	?	0
CN(C)S(=O)(=O)c1ccc(C(=O)NCc2nnc(SCC(=O)N3CCCC3)o2)cc1	-	0	0
OCc1ccc(-c2ccc(-c3ccc(CO)s3)o2)s1	0	1.6µM	0.63µM
SMILES	KinaseGlo FLuc	VP16 counter	RORgamma inh
O=C(Nc1ccccc1C(=O)N/N=C/c1ccco1)c1ccc(F)cc1	7.1µM	5µM	1.1µM
c1ccc(C2CCC(N3CCN(c4ccccc4)CC3)CC2)cc1 (stereo not given)	-	?	0
CCc1nnc(NC(=O)CSc2nnc(CNC(=O)c3cc(OC)c(OC)c(OC)c3)o2)s1	0	0	0
C(#CCN1CCC(Cc2ccccc2)CC1)COCCOCc1ccccc1	0	0	0[10 µM]
COc1ccc(/C=C2\C(=O)NC(=S)N2C(=O)c2ccc(C)cc2)cc1	0	?	22µM
COc1ccc(-n2nc(C(=O)NCC(=O)N3CCN(Cc4ccccc4)CC3)c3ccccc3c2=O)c(OC)c1	-	0	0
C/C(=C\c1ccccc1)C(=O)Nc1nccs1	0	?	6.3µM
O=C(NCCCCc1ccccc1)Nc1cccc(F)c1	-	0	?
O=C(N/N=C1/CCSC1)c1cccc([N+](=O)[O-])c1	0	20µM	?
S=C(NCc1ccc(Cl)cc1)NCc1ccco1	-	10µM	7.08µM
Cc1cc(C(F)(F)F)nn1CC(=O)NNC(=S)NCC(C)C	0	0	7.1µM
CC(C)C(C)(C#N)NC(=O)CSc1nc(C2CCCCC2)n(-c2ccccc2)n1 (stereo not given)	0	0	0
NC(=O)c1csc(-c2ccc(CO)o2)n1	0[7.66 µM]	-	-
CC1CCCN(C(=S)Nc2ccc(Nc3ccccc3)cc2)C1 (stereo not given)	0	?	11µM
Cc1cc(C)nc(Nc2nc3ccccc3[nH]2)n1	0	0	0
O=c1[nH]c(COc2ccc(Cl)cc2Br)nc2ccccc12	-	0	0
Cc1cccc(-c2ocnc2C(=O)Nc2ccccc2C(=O)N2CCCC2)c1	-	0	0
Cn1c(NC(=O)c2cccs2)cc(=O)n(C)c1=O	0	0	0
CSCC[C@H](NC(=O)[C@@H](NC(=O)[C@H](CCC(=O)O)NC(=O)[C@H](CCSC)NC(=O)[C@H](CC(N)=O)NC(=O)[C@H](CCC(=O)O)NC(=O)[C@H](CC(N)=O)NC(=O)[C@H](CO)NC(=O)[C@H](C)N)[C@@H](C)O)C(=O)O	-	0	0
Cc1cc2nc(C)c(Cc3ccccc3)c(=O)n2[nH]1	0	0	?
COc1ccc(C(=O)CC(=O)C(=O)Nc2ccc(Cl)cc2)cc1	-	12.6µM	7.08µM
CCCN1C(=O)c2ccccc2NC1c1ccc(Br)cc1 (stereo not given)	-	0	0
O=C(CSC(=S)N1CCOCC1)Nc1ncc2c(n1)CC(c1ccco1)CC2=O (stereo not given)	-	0	0
COc1cccc(/C=C/C2=CC(C)(C)NC(=S)N2)c1	0	5µM	1.3µM
CCOc1ccc(N=Cc2ccc3ccccc3c2)cc1	-	0	0
SMILES	KinaseGlo FLuc	VP16 counter	RORgamma inh
COC(=O)CSc1nnc([C@H](CC(C)C)NC(=O)OC(C)(C)C)o1	0	0	0
CCN(CC)C(=O)C(=O)c1cccn1-c1c(Cl)cccc1C#N	0	0[10 µM]	0
CC(=O)c1c(C)oc2c1C(=O)c1ccccc1C2=O	0	16µM	4µM
O=C(O)c1cc(/C=C/C(=O)c2cc(F)ccc2O)c2c(c1)COCO2	-	10µM	12.6µM
CCN(Cc1ccccc1)C(=O)c1[nH]c2ccc(OC)cc2c1C	-	0	0
O=C1OC2(c3ccc(O)cc3Oc3cc(O)ccc32)c2c1c(-c1ccccc1)c(-c1ccccc1)c(-c1ccccc1)c2-c1ccccc1	0[7.66 µM]	-	-
C=C(C)C1Cc2nc(N)nc(C)c2C1 (stereo not given)	0	0	0
O=C(NC(=S)Nc1ccc(Cl)c(C(=O)O)c1)c1ccco1	-	0	0
COc1cc(/C=C(\C#N)C(=O)NC2CCCCC2C)ccc1OS(=O)(=O)c1ccc(C)cc1 (stereo not given)	0	11.2µM	?
COc1ccc(Cn2c(=O)[nH]c3cc(C(=O)N4CCN(c5ccc(C(C)=O)cc5)CC4)ccc3c2=O)cc1	-	0	0
COc1ccc(C(=O)NC(=S)N2CCN(c3ccc([N+](=O)[O-])cc3)CC2)cc1	0	0.891µM	0.631µM
O=S(=O)(c1ccc(Cl)nc1)N1CCCCC1	-	0	0
CC(C)C(=O)NNC(=O)c1csc(-c2cccs2)n1	-	0	0
S=c1[nH]nc(-c2cccs2)n1C1CCCCC1	-	0	0
CCOC(=O)N1CCN(c2nc(C(F)(F)F)nc3c(C)cc(C)cc23)CC1	0	20µM	?
COc1ccc(Nc2nc(OC)nc(OC)n2)cc1	-	0	0
